PubChem BioAssay
Results filed as inconclusive are left out. Unmarked numbers belong to inactive results. Activity calls are given as the source filed them.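 Rule for the calls: active = viability at or below 27.92% in each of two runs, the all-compound median minus 4 SD; inconclusive = no clear call, values can overlap the other calls; inactive = the rest.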

Assay: growth suppression of PTEN-deleted HCT116, pilot screen, cell-based, HCT116 clonal line, CellTiter-Glo (AID 824);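 note: 0% = 20 µM Hyamine control and 100% = vehicle cell control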
Details: 60 h, at 10 µM, hits give low values

Compared with `CC(CCc1ccccc1)NC(=O)C1CCCN(c2nnc(-n3cccc3)s2)C1` (centres undefined), `Cc1occc1C(=O)N1CCN(Cc2ccccc2)CC1` is higher in viability: 96% for the first, 97.6% for the second.

Going from `O=C(c1cc(C2CC2)on1)N1CCN(C(c2ccccc2)c2ccccc2)CC1` to `COc1ccc(S(=O)(=O)N(CC(=O)N2CCN(c3ccccc3OC)CC2)c2ccccc2)cc1`, the viability falls from 76.8% to 72.3%.

Going from `O=C(C1COc2ccccc2O1)N1CCCC1` (centres undefined) to `CC(=O)C1=C(N2CCCCC2)CCC1=O`, the viability falls from 96.9% to 94.7%.

First: CCCCOC(=O)Nc1nc2ccc(OC)cc2s1
Second: COc1ccc(C(=O)Nc2nncs2)c(OC)c1
The viability of the first is lower: 93.7% for the first, 93.9% for the second.

Compared with `CCn1cc(C(=O)NCC2CCCO2)c(=O)c2cc(S(=O)(=O)N(C)C3CCCCC3)ccc21` (centres undefined), `CCn1cc(C(=O)NCCCOC)c(=O)c2cc(S(=O)(=O)N(C)C)ccc21` is higher in viability: 87% for the first, 94.2% for the second.

Compared with `CCCNC(=O)CS(=O)(=O)Cc1nc(-c2cccc(OC)c2)oc1C`, `COc1cccc(NC(=O)C2CCCN(S(=O)(=O)c3cccc4cccnc34)C2)c1` (centres undefined) is lower in viability: 87% for the first, 70.6% for the second.

Going from `CCOC(=O)C1CCN(Cc2ccc(F)c(Br)c2)CC1` to `CSc1cccc(NC(=O)C2CCN(S(=O)(=O)c3ccc(F)cc3)CC2)c1`, the viability falls from 91.9% to 62%.

First: Cc1ccc(N(C(=O)c2ccncc2)C2C=CS(=O)(=O)C2)cc1 (centres undefined)
Second: COc1ccccc1S(=O)(=O)Cc1ccc(C(=O)N2CCN(c3ccc(C)cc3)C(C)C2)o1 (centres undefined)
The viability of the first is higher: 98.4% for the first, 36.8% for the second.

Going from `COc1ccc(CCNC(=O)C2(C)CCC(=O)N2Cc2ccc3c(c2)OCO3)cc1OC` (centres undefined) to `COc1ccc(C2c3c(oc4ccccc4c3=O)C(=O)N2c2ccc(C)cn2)cc1OC` (centres undefined), the viability falls from 97.5% to 82.2%.

Going from `Cc1cc(C)nc(/N=C2\NC(=O)CC(C(=O)O)N2c2ccc(Cl)cc2)n1` (centres undefined) to `COc1ccc(N2Cc3ccccc3C2)cc1Cl`, the viability falls from 102% to 87.7%.

First: O=C(O)c1ccccc1S(=O)(=O)NCC(O)COc1ccc(Br)cc1 (centres undefined)
Second: CNC(=O)c1ccsc1NC(=O)c1ccccc1
The viability of the first is higher: 100% for the first, 95.2% for the second.

First: COC(=O)Cn1c(=NC(=O)CSCC(=O)Nc2cc(C)on2)sc2ccccc21
Second: O=C(CSc1nnc(Cn2c(=O)sc3ccccc32)n1-c1ccccc1)Nc1nccs1
The viability of the first is higher: 96.9% for the first, 90% for the second.

Going from `CCOc1ccccc1NC(=O)CC1Nc2cc(C)c(C)cc2NC1=O` (centres undefined) to `CCc1ccccc1NC(=O)c1cnc2n(c1=O)CCS2`, the viability rises from 77.8% to 97%.

Compared with `CCOC(=O)C(CC)n1nc(C)n2c(cc3sccc32)c1=O` (centres undefined), `CCOC(=O)C(CC)(CCC(=O)O)c1csc(N)n1` (centres undefined) is higher in viability: 95.2% for the first, 98.3% for the second.

Going from `CCOc1ccc(NC(=O)CN2C(=O)C3CCCN3C2=O)cc1` (centres undefined) to `CCOC(=O)N1CCN(C(=O)COc2ccc(S(=O)(=O)NC(C)C)cc2)CC1`, the viability falls from 97.1% to 93%.

Compared with `O=C(NC1CCCc2ccccc21)c1ccc(CNc2c(N3CCOCC3)c(=O)c2=O)cc1` (centres undefined), `CNC(=O)c1ccccc1NC(=O)c1c(O)c2c([nH]c1=O)CCCC2` is higher in viability: 59.3% for the first, 94.5% for the second.

First: N#Cc1cc2c(nc1SCC(=O)N1CCCCC1)CCCC2
Second: COc1ccc(N2CCN(c3oc(COc4ccccc4Cl)nc3C#N)CC2)cc1
The viability of the first is higher: 91.3% for the first, 64.9% for the second.

Going from `O=C1CCCC2=C1C(c1cccc(Br)c1)n1nc(-c3ccco3)nc1N2` (centres undefined) to `CC(CCc1ccco1)NC(=O)Cn1ncc2c1-c1ccccc1OC2` (centres undefined), the viability rises from 76.5% to 91.3%.

First: CN(C)CCCN1C(=O)CSC1c1ccccc1 (centres undefined)
Second: CCc1ccc(N(CC(=O)NC2CCCC2)S(=O)(=O)c2c(C)noc2C)cc1
The viability of the first is higher: 101% for the first, 93.8% for the second.

With `CCOC(=O)N1CCC(c2cc(=O)n3[nH]c(C)c(-c4ccc(F)cc4)c3n2)CC1` the viability was 19.7% (active).
